Compounds with a hit are over-represented: about 11% of the library has one in this group of screens.
IMPase Li inh = qHTS Assay for Identifying the Cell-Membrane Permeable IMPase Inhibitors: Potentiation with Lithium. CHO-M1 cells, IP1 TR-FRET (IP-One), carbachol + lithium. Potency, µM (top dose mostly 59.4 µM), for the others: at the highest dose activity, negative = IMPase inhibition, most hits filed as inhibitors. 210,000 tested, 0.35% active. AID 1457, 2008; active = well fitted curve in the direction sought with a large enough effect; inconclusive = small, poorly fitted or top-dose-only effect, or another doubt; inactive = no such curve, though single readings can be large; an effect the other way counts as inactive or inconclusive;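 also: IP1 builds up when IMPase is blocked and the TR-FRET signal falls; potency is read from the fitted curve at half-maximal effect; plate controls were basal vehicle for no effect and high inhibitor control for full effect; nearly all actives have a fitted effect of over 50% in size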
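Concentration–response in CHO-M1 cells, lithium-potentiated; 30 min at 37C. IP1 detected by competitive TR-FRET after 10 min lysis at RT. Hill-fitted AC50.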
ALOX12 inhib = qHTS Assay for Inhibitors of 12-hLO (12-human lipoxygenase); 150,000 tested, 0.12% active; Potency, µM (titrated, usually from 57.1 µM), without a hit: top-dose activity change, negative = inhibition, most hits filed as inhibitors; purified 12-hLO, xylenol orange hydroperoxide absorbance; AID 1452, 2008; active = well fitted curve in the direction sought with a large enough effect; inconclusive = small, poorly fitted or top-dose-only effect, or another doubt; inactive = no such curve, though single readings can be large; an effect the other way counts as inactive or inconclusive; also: potency is read from the fitted curve at half-maximal effect; nearly all actives have a fitted effect of over 55% in size
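Purified human 12hLO (150 nM final) was preincubated with compounds for 15 min at room temperature in 25 mM Hepes pH 7.0, 0.01% Triton X-100, then reacted with 40 uM arachidonic acid for 30 min. Hydroperoxide was detected with ferrous iron/xylenol orange.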
PNC inhibitor = High Content Assay for Compounds that inhibit the Assembly of the Perinucleolar Compartment. PC3M PTB-GFP, PNC prevalence imaging, 16 h; hits give low values. AID 2417, 2010. activity change (PNC), negative = inhibition, % at 10 µM. 140,000 tested, 3.1% active;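 active = readout at or below -70, meaning at least 70% loss of cells showing the perinucleolar compartment, a nuclear body marking cancer cells; inconclusive = readout between -30 and a set limit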;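 also: plate controls were DMSO wells for no effect and camptothecin positive control wells for full effect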
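PC3M cells stably expressing PTB-GFP, 750–1000 cells/well, treated 16 h at 37 °C with compound (23 nl of library stock), in duplicate. After paraformaldehyde fixation and Hoechst stain, imaged at 20x; PNC prevalence scored by image analysis.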
HPGD inh = qHTS Assay for Inhibitors of HPGD (15-Hydroxyprostaglandin Dehydrogenase) | 15-hydroxyprostaglandin dehydrogenase [NAD(+)] (Homo sapiens), P15428 | AID 894, 2007 | 150,000 tested, 4.3% active | Potency, µM, without a hit: top-dose activity change, negative = inhibition, most hits filed as inhibitors | purified HPGD, NADH fluorescence kinetic, PGE2 substrate; also: potency is read from the fitted curve at half-maximal effect
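20 nM HPGD preincubated 15 min at room temperature with compound in 50 mM Tris-HCl pH 8, 0.01% Tween 20. Started with 1 mM NAD+ and 30 uM prostaglandin E2; NADH fluorescence (360/450 nm) read 5 times over 30-s intervals, last minus first.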
ALDH1A1 inh = qHTS Assay for Inhibitors of Aldehyde Dehydrogenase 1 (ALDH1A1) | Aldehyde dehydrogenase 1A1 (Homo sapiens), P00352 | 220,000 tested, 7.3% active | Potency, µM (top dose mostly 75.3 µM), for inactives: at the highest dose activity, negative = inhibition, most hits filed as inhibitors | Purified ALDH1A1, NADH fluorescence, propionaldehyde substrate;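 also: potency is read from the fitted curve at half-maximal effect; plate controls were no enzyme wells and a reference inhibitor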
Target sequence (P00352 whole entry, looked up): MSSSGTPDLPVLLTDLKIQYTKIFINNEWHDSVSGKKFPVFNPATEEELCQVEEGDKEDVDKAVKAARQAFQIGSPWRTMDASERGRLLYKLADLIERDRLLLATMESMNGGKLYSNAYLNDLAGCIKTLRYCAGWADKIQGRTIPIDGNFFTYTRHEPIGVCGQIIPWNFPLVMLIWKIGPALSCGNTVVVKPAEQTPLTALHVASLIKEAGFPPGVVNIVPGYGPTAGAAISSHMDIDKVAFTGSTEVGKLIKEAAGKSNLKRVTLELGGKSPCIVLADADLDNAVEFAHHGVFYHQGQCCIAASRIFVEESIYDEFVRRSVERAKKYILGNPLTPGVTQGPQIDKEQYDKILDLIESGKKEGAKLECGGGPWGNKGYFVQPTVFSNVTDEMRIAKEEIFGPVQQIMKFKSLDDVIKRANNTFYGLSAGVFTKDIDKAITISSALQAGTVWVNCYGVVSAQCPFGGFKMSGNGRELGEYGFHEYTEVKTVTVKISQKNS
IMPase cell inh = qHTS Assay for Identifying the Cell-Membrane Permeable IMPase Inhibitors | inhibition (IP1 accumulation), % at 46.1 µM | CHO-M1 cells, IP1 accumulation, HTRF TR-FRET ratio | Inositol monophosphatase 1 (Rattus norvegicus), P97697 | 120,000 tested, under 10 active; active = well fitted curve in the direction sought with a large enough effect in the signal ratio, not every such curve was filed as active; inconclusive = small, poorly fitted or top-dose-only effect, or a change in a side signal; inactive = no such curve, though single readings can be large or run the other way; the % refers to the signal ratio;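 also: cells stimulated with carbachol in lithium chloride buffer; plate controls were DMSO basal wells for no effect and reference inhibitor wells for full effect; higher means more IMPase inhibition seen as more IP1 and lower FRET ratio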
Target sequence (P97697 whole entry, looked up): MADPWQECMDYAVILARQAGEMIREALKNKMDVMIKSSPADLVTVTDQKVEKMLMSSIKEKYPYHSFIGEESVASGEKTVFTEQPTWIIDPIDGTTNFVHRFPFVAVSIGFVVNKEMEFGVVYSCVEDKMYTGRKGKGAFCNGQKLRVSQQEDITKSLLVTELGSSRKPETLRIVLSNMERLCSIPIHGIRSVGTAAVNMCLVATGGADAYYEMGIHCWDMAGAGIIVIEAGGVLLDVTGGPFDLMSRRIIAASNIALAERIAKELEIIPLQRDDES
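Measured: the HTRF emission ratio (665/620 nm) plus the 620 nm donor channel, each fitted to the Hill equation to give AC50. Cells were CHO-M1 given compounds up to 46 uM and a 30 min carbachol stimulation at 37C.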
Numbers without * were called inactive; ? = inconclusive; . = no result shown; [ ] = another dose, or the depositor's remark. Unless noted, calls follow the shape of the dose curve; as a rule, active = well fitted inhibition curve with a large enough effect (not every such curve was filed as active); inconclusive = small, poorly fitted or top-dose-only effect, or another doubt; inactive = no such curve, though single readings can be large or run the other way. Unless noted, % is scaled to controls: 0 for no effect and ±100 for the full control effect.

SMILES	IMPase Li inh	ALOX12 inhib	PNC inhibitor	HPGD inh	ALDH1A1 inh	IMPase cell inh
S=C(c1ccc(-c2cc(Cl)ccc2Cl)o1)N1CCOCC1	11%[38.3 µM]	?	60	28µM*	22µM*	2
CN=C(NC#N)NCCSC[C@H]1N=CN=C1C	-13%	-1%[25.6 µM]	.	-5%	5%[20.9 µM]	-5[20.6 µM]
Cc1ccc(S(=O)(=O)Nc2cc(Cl)c3oc4c(c3c2)CCCC4)cc1	.	.	.	.	.	5
O=C(CN1CCCCC1)N=Nc1c(O)[nH]c2ccccc12	6%	.	.	.	13µM*	.
COC(=O)[C@@]1(Cc2ccccc2)[C@H]2c3cc(C(=O)N(C)C)n(Cc4ccsc4Br)c3C[C@H]2CN1C(=O)c1ccccc1	10%	-1%	.	-4%	15%	.
CC(C)OC(=O)c1c(NC(=O)Cn2cnc([N+](=O)[O-])n2)sc2c1CCCC2	13%[38.3 µM]	0%	?	-27%	13µM*	2
COc1ccc(OCC(=O)OCC(=O)N2CC(=O)Nc3ccccc32)cc1	.	.	.	.	5%	.
CC(C)(C)NC(=O)COC(=O)c1ccccc1Nc1ccc(SC(F)F)cc1	5%	-5%	11	?	?	.
NC(=O)NCC(N)C(=O)O (stereo unspecified)	5%	8%	.	-8%	6%	.
O=C(Nc1ccccn1)c1cc(-c2cccnc2)nc2ccc(Br)cc12	11µM*	0%	21	-18%	4%	?
COc1ccc(/C=C2\CCCC(C(=O)C(F)(F)F)=C2O)cc1	25%[38.3 µM]	-5%	11	-13%	0.45µM*	-8
CCc1nnc(SCC(=O)NC2CCCC2)nc1CC	-6%[38.3 µM]	1%	-24	16µM*	12%	3
CCOC(=O)c1ccc(NC(=O)CSc2nnc(C3CC3)n2C)cc1	2%	-6%	-11	-13%	-14%	0
Cc1[nH]c(=O)[nH]c(=O)c1S(=O)(=O)N(C)Cc1ccccc1	3%[38.3 µM]	-4%	-106*	-7%	6%	0
CN1CCN(c2ncc3nc(-c4ccc(Cl)cc4)c(=O)n(CCC#N)c3n2)CC1	8%	-23%	.	?	?	.
COc1ccc(C(=O)NCCN2C(=O)S/C(=C\c3cccnc3)C2=O)c(OC)c1OC	6%	-4%	-9	-17%	6%	.
CCNc1ncc2nc(-c3cccc(C#N)c3)c(=O)n(C)c2n1	-14%	-4%	.	?	?	.
O=C(O)C1C2C=CC(O2)C1C(=O)NCc1ccc(Cl)cc1 (stereo unspecified)	-5%	0%	-131*	6%	3%	19
CCOc1cccc(C(=O)N(Cc2ccc(C(C)C)cc2)C2CCS(=O)(=O)C2)c1 (stereo unspecified)	.	.	.	.	.	0
CCOc1ccccc1N(CC(=O)N1CCc2ccccc2C1)S(=O)(=O)c1ccccc1	.	.	.	.	.	-3
COc1ccc(N/N=C(/C)c2cnnc(-c3ccccc3)n2)cc1	6%	-1%	-5	-1%	9.5µM*	.
Cn1cnnc1SCCC(=O)Nc1ccc(Cl)cc1	2%	2%	-113*	-4%	13%	0
COc1ccc(Cc2nnc(NC(=O)C(C)(C)C)s2)cc1	5%	.	.	.	1%	.
Cc1ccc(NCCC(=O)c2ccc(Br)cc2)cc1	-3%[38.3 µM]	10%	-4	-7%	0.79µM*	4
Cc1ccc(S(=O)(=O)c2ccc(C)cc2)cc1	11%[38.3 µM]	5%	7	-19%	13%	-1
SMILES	IMPase Li inh	ALOX12 inhib	PNC inhibitor	HPGD inh	ALDH1A1 inh	IMPase cell inh
COc1ccc(CCNC(=S)Nc2cccc3ccccc23)cc1	0%	?	-2	-8%	22µM*	.
CCCCCCCCCCCCCCC/C=C\[C@H](O)[C@@H](NC(=O)CCCCCCCCCCCCC)OC (tested in a mixture with another compound)	.	-11%	.	.	.	-3
COc1ccc(Oc2c(C=O)c3ccccc3n2C)cc1	-1%[38.3 µM]	-3%	100	32µM*	-7%	?
Nc1c(C(=O)Nc2ccccc2Br)sc2nc(-c3cccs3)ccc12	.	.	.	.	.	-5
N#C/C(=C\c1ccc([N+](=O)[O-])o1)C(=O)Nc1ccc(F)cc1	10%	.	.	.	11µM*	.
Cn1ccnc1SCC(=O)c1cc2ccccc2o1	-2%[38.3 µM]	-19%	?	-20%	20µM*	1
COc1ccc(CCN2C(=O)C3C4C=CC(C5CC45)C3C2=O)cc1OC (stereo unspecified)	26%	.	.	.	4µM*	.
CC1CCN(c2nc3c(c(=O)[nH]c(=O)n3C)n2CC(C)CSc2nnnn2-c2ccccc2)CC1 (stereo unspecified)	10%	1%	7	-5%	20µM*	.
COc1ccc(Br)cc1CN1CCN(C(=O)c2ccc(F)cc2)CC1	4%	.	.	.	?	.
CCOC(=O)C1CCN(c2c(C(=O)c3ccccc3)cnc3ccc(Cl)cc23)CC1	?	.	.	.	4.5µM*	.
N=C(N)c1ccc2cc(OC(=O)c3ccc(N=C(N)N)cc3)ccc2c1	-20%	.	.	.	22µM*	.
O=C(CCC(=O)c1cccs1)c1cccs1	0%	1%	-6	-28%	28µM*	-5[0.369 µM]
CC(/C=C/c1ccco1)=N\NC(=O)c1cc(C)[nH]n1	20%[38.3 µM]	3%	17	-10%	-12%	10
CN(C)CCNC(=S)Nc1ccc(F)c(F)c1F	-1%	.	.	.	-1%	.
CCOC(=O)c1ccc(NC(=O)CN(c2ccc(C)cc2)S(=O)(=O)c2ccc(OC)cc2)cc1	.	.	.	.	.	7
COc1ccc(-n2c(=O)cnc3cnc(Oc4ccccc4)nc32)cc1	1%	-1%	.	-5%	?	.
Clc1ccc(Cl)c(SCCCN2CCNCC2)c1	17%	1%[11.4 µM]	.	1%	7%[13.5 µM]	.
Cc1ccc(CCNC(c2ccc(F)cc2)c2nnc(-c3ccccc3Cl)o2)cc1 (stereo unspecified)	.	.	.	.	.	7

Assay outcomes deposited in PubChem by National Center for Advancing Translational Sciences (NCATS).
